Experimental data taken from PubChem BioAssay (EPA / NIEHS).
Some structures have more than one record in an assay (separate samples or runs), and their calls can disagree. Active and inactive are the calls of the source. The calls were made as follows: active = hit-call score of the fitted dose curve at least 0.9, where 1 is the maximum; inactive = score below 0.9.

read-out: Glutamate-cysteine ligase regulatory (GCLM), GCLM (gene 2730); assay: LTEA_HepaRG_GCLM: Life Technologies and Expression Analysis (LTEA) Assay for Glutamate-cysteine ligase regulatory (GCLM) using HepaRG (AID 2283500); details: mRNA level, 48 h; actives raise or lower the signal
Experimental: LTEA_HepaRG is a cell based, multiplexed-readout assay that uses HepaRG, a human liver cell line, with measurements taken at 48 hours after chemical dosing on a 96-well plate.LTEA_HepaRG_GCLM is one of 102 assay component(s) measured in the LTEA HepaRG cell culture assay. It is a marker of Cell proliferation, survival, death.Data from the assay component LTEA_HepaRG_GCLM was analyzed into 1 endpoint. This assay endpoint, LTEA_HepaRG_GCLM, was analyzed with bidirectional fitting relative to DMSO as the negative control and baseline of activity. Using a type of inducible reporter, measures of mRNA induction for gain or loss-of-signal activity can be used to understand regulation of transcription factor activity. To generalize the intended target to other relatable targets, this assay endpoint is annotated to the ligase intended target family, where the subfamily is C-N ligase.
A total of 1060 chemcials from the ToxCast library were tested in eight-point concentration-response experiments. Cell culture and cytotoxicity assays were conducted at Thermo Fisher Scientific's Custom Services facility (Madison, WI). A single lot of human HepaRG cells (Thermo Fisher Scientific, Frederick, MD) was used for the cell culture experiments. 96-well format collagen type I coated plates of human HepaRG cells were prepared using established methods. Briefly, cryopreserved HepaRG cells were thawed, plated at a density of approximately 100,000 cells/well in HepaRG Thaw, Plate, and General Purpose media (HPRG770, Thermo Fisher Scientific), and incubated for 48 hours. 0.5% DMSO was selected as vehicle control to balance the requisite need of DMSO in HepaRG cultures to maintain differentiation (for example, baseline metabolism, proportions of hepatocytes vs. cholangiocytes), while enabling further hepatic receptor pathway activation (for example, PXR and CAR) in response to chemical exposure. 48 hours after plating, the culture medium was replaced with HepaRG Serum-Free Incudtion Media. Cells were exposed to each test chemical in duplicate and maintained in CO2 incubators for another 48 hours. Chemical plates were thawed to room temperature and 200x concentrations of treatment groups were prepared. 8-point conentration-reponse curves were made with the highest exposure at 100 uM, followed by half-log dilutions, all in 0.5% DMSO. Each test plate contained variouse controls, induction positive controls (1mM phenobarbital), cytotoxicity positive controls ([…] aflatoxin B1), vehicle controls (0.5% DMSO), and total lysis controls (0.5% DMSO). Cell morphology images were taken using an Essen IncuCyte FLR automated microscope, with six 96-well plates imaged in about 24 minutes. Images were captured and exported and JPEG files. Spent culture media was transfered to black-well plates for the LDH assay, and remaining media was sorted at -80 C for later use. Cells were treated with RLT buffer and frozen until shipped for gene expression analysis. Total RNA was isolated from the cell suspension in 75 uL of Buffer RLT (Qiagen, Germantown, MD 20874) by Quintiles/Expression Analysis (Durham, NC) using a custom isolation procedure. Total RNA from each plate well was transferred to a preamplification plate. Fluidigm's 96.96 Dynamic ArrayTM (Fluidigm, Amsterdam, the Netherlands) technology was used for gene expression analyses by quantitative reverse transcription polymerase chain reaction (qRT-PCR, performed by Quintiles/Expression Analysis, Durham, NC)89. Standard TaqManTM Assays (Applied Biosystems/ThermoFisher Scientific, Foster City, CA) were used to assess the expression of 93 genes selected based on their selectivity and sensitivity to important hepatic receptors known to be modulated by environmental chemicals; importance in human hepatocyte functionality; and hepatotoxicity. […]

SMILES | outcome | AC50
CC(C)(C)CC(C)(C)c1ccc(O)cc1 | inactive | 
CC(=O)[O][Hg][c]1ccccc1 |  | 23 µM (active)
C=C(C)C(=O)[O][Sn]([CH2]CCC)([CH2]CCC)[CH2]CCC |  | 88.7 µM (active)
Cc1ccccc1N | inactive | 
CCOP(=S)(OCC)SCSP(=S)(OCC)OCC | inactive | 
COc1cc(-c2ccc(N)c(OC)c2)ccc1N | inactive | 50 µM (active)
CCCCCCCCc1ccc(O)cc1 | inactive | 
O=C1C2(Cl)C3(Cl)C4(Cl)C(Cl)(Cl)C5(Cl)C3(Cl)C1(Cl)C5(Cl)C24Cl (configuration not stated) |  | 88.5 µM (active)
ClC1(Cl)C2(Cl)C3(Cl)C4(Cl)C(Cl)(Cl)C5(Cl)C3(Cl)C1(Cl)C5(Cl)C24Cl (configuration not stated) | inactive | 
O=C(O)C(Cl)(Cl)Cl | inactive | 
CCC(C)(C)c1ccc(O)c(C(C)(C)CC)c1 | inactive | 
C=CC(=O)OCCCCCC(C)C | inactive | 
O=C(O)C(F)(F)C(F)(F)C(F)(F)C(F)(F)C(F)(F)C(F)(F)F | inactive | 
O=[N+]([O-])c1ccc(O)c([N+](=O)[O-])c1 |  | 12.2 µM (active)
C[C@]12CCC(=O)C[C@@H]1CC[C@@H]1[C@@H]2CC[C@]2(C)[C@@H](O)CC[C@@H]12 | inactive | 
NC(=O)O | inactive | 

SMILES | outcome | AC50
CCOP(=S)(OCC)Oc1nc(Cl)c(Cl)cc1Cl | inactive | 
C[C@@H]1C[C@@H]([C@H](O)CC2CC(=O)NC(=O)C2)C(=O)[C@@H](C)C1 |  | 17.9 µM (active)
O=C(O)C(F)(F)C(F)(F)C(F)(F)C(F)(F)C(F)(F)C(F)(F)C(F)(F)C(F)(F)C(F)(F)C(F)(F)F | inactive | 
O=C(Nc1ccc2[nH]ccc2c1)c1cc2cc(F)ccc2n1Cc1cccc(F)c1 |  | 27.8 µM (active)
CCC(=O)C(CC(C)N(C)C)(c1ccccc1)c1ccccc1 (configuration not stated) | inactive | 
CC(C)(OO)c1ccccc1 | inactive | 
CC12CC1(C)C(=O)N(c1cc(Cl)cc(Cl)c1)C2=O (configuration not stated) | inactive | 
Oc1cccc2cccnc12 | inactive | 
O=c1[nH]c(=O)[nH]c(=O)[nH]1 | inactive | 
Cn1sc(Cl)cc1=O | inactive | 
CCN1CCC2(CC1)COc1cc3c(cc12)N(C(=O)c1ccc(-c2ccc(-c4nnc(C)o4)cc2C)cc1)CC3 |  | 26.8 µM (active)
CC(C)(C)c1cc(O)ccc1O | inactive | 
CC(C)(c1ccccc1)c1ccc(O)c(C(C)(C)c2ccccc2)c1 |  | 50 µM (active)
ClCC(Cl)CCl | inactive | 
CN(C)N=O | inactive | 
